# The list is not random: actives were taken first. Their share in the collection is about 1.5%.
# Bcl-xL primary – inhibitors of human Bcl-xL. GST-Bcl-xL / FITC-Bim BH3 peptide fluorescence polarization. AID 2129. inhibition, % at 10.9 µM. Q07817. 320,000 tested, 0.7% active;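 active means inhibition above the mean of all tested compounds plus 3 SD, cutoff set per campaign, cut at about 30% in these data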;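 further: 0% = DMSO wells and 100% = unlabeled Bim-BH3 peptide competitor; inhibitors lower millipolarization by displacing the labeled peptide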
# GLD-1 TGE inh – GLD-1-TGE RNA interaction inhibition (C. elegans); Q17339; purified GLD-1 + fluorescein TGE RNA, fluorescence polarization; inhibition, % at 5.96 µM; 320,000 tested, 0.44% active; AID 2280;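 active means percent inhibition above a per-plate cutoff, the plate mean of test compounds plus 3 SD, cut at about 30% in these data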;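 further: 0% = DMSO wells with GLD-1 and probe and 100% = wells lacking GLD-1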
# IDE cell inh – inhibitors of human insulin-degrading enzyme in cells; P14735; HEK cells, FAbetaB cleavage, fluorescence polarization; inhibition, % at 5.59 µM; 320,000 tested, 0.41% active; AID 434962;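 active means percent inhibition above the average of all tested compounds plus 3 SD, set per screening campaign, cut at about 16% in these data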;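 further: IDE supplied by intact live HEK cells; FP after avidin binding of uncleaved biotin substrate so inhibition keeps polarization high; 0% = DMSO wells and 100% = 60 µM reference IDE inhibitor Ii1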
# MCL1 BIM primary – inhibitors of human MCL1 binding to BIM-BH3 peptide; Q07820; GST-MCL1 / FITC-Bim-BH3 fluorescence polarization; inhibition, % at 10.9 µM; 320,000 tested, 0.68% active; AID 2057;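 active means inhibition above the mean inhibition of all tested compounds plus 3 SD, set per campaign, cut at about 40% in these data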;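 further: 0% = DMSO wells and 100% = unlabeled Bim-BH3 peptide control; higher means more loss of mP so more displacement of Bim peptide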
# IDE act – IDE (human) activation, cell-based; activation, % at 5.96 µM; P14735; HEK cells, FAbeta-B cleavage, fluorescence polarization; 0% vehicle, 100% cell-free pure enzyme wells; 340,000 tested, 0.073% active;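 active means activation above the mean of all tested compounds plus 3 SD, set per screening campaign, cut at about 17% in these data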
# MEX-5 binding – C. elegans MEX-5 TCR-2 RNA binding activity; Q9XUB2; MEX-5/FITC-TCR2 RNA binding, fluorescence polarization; active compounds read low; activity score (negative = inhibition of binding), % at 10 µM; 300,000 tested, 0.38% active; AID 1832;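 active means inhibition past about -25% in most replicates, and total fluorescence under double the plate's negative control median, limit read from the data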;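 further: 0% = DMSO and -100% = 5 µM competing unlabeled TCR2 RNA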
# GLD1 RNA confirm – confirmation of C. elegans GLD-1 TGE RNA binding inhibitors. shares compounds with GLD-1 TGE inh. GLD-1/FL-TGE RNA fluorescence polarization, biochemical. inhibition, % at 5.96 µM. 550 tested, 10% active. AID 2459;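 active means average inhibition across triplicates above the hit cutoff set in the primary screen, cut at about 32% in these data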;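 further: 0% = GLD-1 with RNA probe and DMSO and 100% = wells lacking GLD-1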
# * hit, by the source's call; . = no result given.
SMILES,Bcl-xL primary,GLD-1 TGE inh,IDE cell inh,MCL1 BIM primary,IDE act,MEX-5 binding,GLD1 RNA confirm
COc1ccc(/C=N/c2c(-c3ccco3)nc3ccccn23)cc1OC,38.7*,57.0*,3.5,47.0*,1.4,-5.0,56.6*
COc1ccccc1-n1c(=O)c2c3c(sc2n2c(=S)[nH]nc12)CCC3,-29.1,2.3,1.0,-16.2,6.0,-1.5,.
COc1cc(C(=O)NC(=S)Nc2ccc([N+](=O)[O-])cc2)cc(OC)c1OC,6.9,32.2*,-1.8,12.3,3.7,0.0,-2.6
COc1ccc(S(=O)(=O)N(C)C[C@H]2Oc3c(NS(=O)(=O)c4ccc(F)cc4)cccc3C(=O)N([C@H](C)CO)C[C@@H]2C)cc1,.,3.2,2.0,.,-2.4,.,.
CNc1c(N)n(Cc2ccccc2)c(=O)[nH]c1=O,37.4*,41.5*,-0.1,43.0*,0.7,-32.3*,29.8
CC[n+]1c(/C=C/N(C)c2ccccc2)oc2ccc(Cl)cc21,7.2,-14.3,-1.8,9.7,-1.9,-2.9,.
N#CCCn1cc(C=O)c(-c2cccs2)n1,-3.0,69.3*,4.5,-5.6,0.8,1.0,3.6
Cc1cc(=O)oc2cc(OCC(=O)N3CCCC3)c(Cl)cc12,-2.4,2.3,1.6,-1.4,3.7,.,.
COc1ccc(NC(=O)c2ccc(OC)c(S(=O)(=O)N3CCCCC3C)c2)cn1 (stereo not given),51.0*,33.4*,2.8,48.3*,2.6,.,27.5
Cc1nn(C)c2nc(-c3cccs3)cc(C(F)(F)F)c12,1.1,-1.8,0.8,4.8,3.5,0.9,.
CCOc1cc(/C=N/NC(N)=O)ccc1OCC(=O)Nc1ccc(C)c(C)c1,3.3,-4.7,-3.5,1.6,-0.3,3.8,.
Cc1ccc(S(=O)(=O)c2cc3ccc(O)cc3oc2=O)cc1C,27.9,32.1*,-0.9,21.5,1.1,0.9,3.8
NC(=O)c1ccccc1NC(=O)/C=C/c1ccc(Cl)cc1,0.9,56.2*,-2.5,5.1,7.3,-0.8,-4.7
O=C1CCC/C(=N/NC(=O)c2ccc(CN3c4cccc5cccc(c45)S3(=O)=O)cc2)C1,10.9,40.3*,4.4,8.3,4.1,-1.0,2.0
CCOC(=O)c1nc(-c2ccc(OC)c(OC)c2)cnc1C#N,4.5,-9.5,3.2,1.3,-1.6,1.3,.
O=C(Nc1cccc(-n2cnnn2)c1)c1cc(Cl)nc(Cl)c1,5.5,-6.2,-1.3,6.4,-1.5,-0.5,.
O=C(CNC(=O)[C@@H]1Cc2ccccc2CN1)NCc1ccco1,4.6,6.5,-0.1,5.0,5.2,-1.8,.
CC(C)c1ccc(CCNC(=O)CCNS(=O)(=O)c2ccc(Br)cc2)cc1,1.1,7.3,-1.9,-3.4,0.2,.,.
COc1ccccc1N1C(=O)Cc2ccccc2C1=O,-4.1,-11.9,4.0,-9.0,-5.1,-0.4,.
Cc1ccc(/C=C2/NC(=O)N(Cc3ccccc3F)C2=O)o1,17.9,34.2*,3.8,27.2,-10.2,-2.9,-49.8
COc1ccc2c(c1)cc(C(=O)N[C@@H](Cc1ccccc1)C(=O)N[C@@H](C)C(=O)O)n2C,0.7,1.1,-1.9,2.6,5.7,-2.5,.
O=C(O)c1cnc2ccccc2n1,6.7,6.2,-7.6,6.5,-1.4,-0.7,.
COCCNC(=O)c1c(N)n(CCC2=CCCCC2)c2nc3ccccc3nc12,49.7*,38.1*,3.0,52.3*,-1.1,-3.8,20.9
O=C(COc1ccc(S(=O)(=O)N2CCOCC2)cc1)N1CCc2ccccc2C1,2.2,5.7,0.0,2.3,6.4,2.3,.
COc1cc(-c2cc(-c3ccc(O)cc3)nc(N)c2C#N)ccc1O,1.2,-8.0,4.9,1.0,0.0,0.9,.
SMILES,Bcl-xL primary,GLD-1 TGE inh,IDE cell inh,MCL1 BIM primary,IDE act,MEX-5 binding,GLD1 RNA confirm
COc1ccccc1NS(=O)(=O)c1ccc(NC(=O)N2CCCCC2)cc1,7.0,-4.1,-0.9,6.6,1.5,-3.9,.
CCCCC1=CC2=CC(=O)C(C)(OC(=O)CC)C(=O)C2=CN1CC(C)C (stereo not given),34.5*,31.1*,5.9,41.2*,-1.7,-9.5,22.3
COc1nnc(-c2ccc(C)c(S(=O)(=O)NCCO)c2)c2ccccc12,39.3*,49.0*,0.8,30.2,3.9,0.0,-1.4
CCSC1=N/C(=C\c2ccc3c(c2)OCO3)C(=O)S1,1.4,3.3,5.2,3.2,7.8,-1.2,.
CCN(C[C@H]1N[C@@](CC)(C(=O)OC)[C@H]2C(=O)N(C)C(=O)[C@@H]12)S(=O)(=O)c1ccccc1,.,-0.7,6.6,.,0.3,.,.
c1ccc(CNc2ccccn2)cc1,5.4,-0.5,3.3,6.8,0.2,-0.9,.
COc1cc(/C=N\Nc2cc(=O)n(C)c(=O)n2C)ccc1O,5.7,39.2*,1.0,12.4,-2.7,0.7,-3.3
CN(C)Cc1cc(O)c(CN(C)C)cc1O,63.8*,62.8*,-4.4,47.8*,-3.8,-35.3*,7.5
O=C(NC[C@@H]1CCCO1)c1cccc2c1C(=O)c1ccc(N3CCOCC3)cc1S2(=O)=O,.,2.5,3.2,.,3.3,.,.
O=Cc1c(Sc2ccccc2)nc2ccccn2c1=O,5.7,-1.7,2.1,7.9,-5.9,-2.2,.
CN1CCN(CP(=O)(N2CCOCC2)N2CCOCC2)CC1,1.3,43.0*,6.2,5.1,3.2,-0.9,-0.3
CC(=O)N1CC=C2C(C#N)=C(N)C(C#N)(C#N)[C@H](c3ccoc3)[C@H]2C1,43.9*,31.3*,4.0,52.1*,-10.4,-20.1,17.5
O=C(CCNS(=O)(=O)c1ccc(Br)cc1)Nc1cccc(F)c1,0.5,3.1,4.2,-5.2,-2.2,0.8,.
CCN(CC)S(=O)(=O)c1ccc(N2CCCC2)c(NS(=O)(=O)c2ccc(F)cc2)c1,5.0,34.1*,8.8,12.2,5.5,2.3,56.8*
CCc1ccc(C2C(C#N)=C(N)C(C#N)(C#N)C3=CCC(C(C)(C)C)CC32)cc1 (stereo not given),41.3*,41.3*,-3.5,28.4,-6.0,-5.6,5.4
C/C(Cc1ccccc1)=N\NC(=O)CNC(=O)c1ccc(Cl)cc1,4.6,62.2*,1.2,1.7,-2.1,-0.3,-5.2
COc1ccc(OC)c(C(=O)N(C)C2CCCN(Cc3ccccc3F)C2)c1 (stereo not given),7.2,39.2*,1.2,15.8,2.4,1.2,1.2
Cc1ccc(S(=O)(=O)N(C)Cc2ccc(C(=O)NN=C3C4CC5CC(C4)CC3C5)cc2)cc1,-0.4,2.5,2.0,5.1,-5.1,0.6,.
O=C(Cc1cn(Cc2cccc(Cl)c2)c2ccccc12)N1CCCC1,2.7,53.8*,-4.2,3.8,0.4,0.3,-5.4
